This is an account of results in PubChem BioAssay (NCATS).

Results filed as inconclusive are left out. Activity calls are given as the source filed them. Calls follow the shape of the full dose curve; tested in HEK293 reporter line. Numbered stars: 1 amine (or outer) side, 2 acyl side, 3 side chain; on linkers, the order of the positions; unused ones are H or OH. Bridge positions count the residues as written; N and C are the ends. Square brackets hold non-standard residues; d marks the D form. Peptide text beside a SMILES is read from it. I, II: the chains in the order shown. Actinocin(9to1) = Cc1c2oc3c(C)ccc(C(=O)[*:1])c3nc-2c(C(=O)[*:2])c(N)c1=O; NMeV = CN[C@H](C(=O)O)C(C)C; Sar = CNCC(=O)O
% is scaled to controls: 0 for no effect and ±100 for the full control effect; potency is read from the fitted curve at half-maximal effect.

The assay is described as follows: qHTS for Inhibitors of the Functional Ribonucleoprotein Complex (vRNP) of Lymphocytic Choriomeningitis Arenaviruses (LCMV): Viability assay - alamar blue signal for LCMV Primary Screen (AID 1347085). Also: nearly all actives have a fitted effect of over 80% in size. The conditions noted are these: alamar blue viability counter-screen, LCMV vRNP screen cells; series mostly up to 57.5 µM; activity change, negative = lower viability: at the top concentration.
Take `COC(=O)C(c1ccccc1Cl)N1CCc2sccc2C1` (centres undefined): the “activity change, negative = lower viability” value was 7.88% (inactive).
Regarding `CC/C=C(\C(=O)N[C@@H]1C(=O)N2C(C(=O)OCOC(=O)C(C)(C)C)=C(COC(N)=O)CS[C@H]12)c1csc(N)n1`, the Potency entry was “inactive”.
Regarding `CNC(=O)c1cc(Oc2ccc(NC(=O)Nc3ccc(Cl)c(C(F)(F)F)c3)cc2)ccn1`, the Potency is 17.2 µM (active).
On to `CN1CCC[C@@H]1CCO[C@](C)(c1ccccc1)c1ccc(Cl)cc1`, for which the “activity change, negative = lower viability” value is -17.6% (inactive).
In the case of `CC1(CN2CCC(n3c(=O)[nH]c4ccccc43)CC2)OCc2ccccc2-n2cccc21` (centres undefined), the “activity change, negative = lower viability” value was -1.05% (inactive).
Same read-out and setting: as for `CC1(C)S[C@@H]2[C@H](NC(=O)[C@H](N)c3ccccc3)C(=O)N2[C@H]1C(=O)O`, the figure is 0.411% (inactive); as for `C[C@]12CC[C@H]3[C@@H](CCC4=CC(=O)CC[C@@H]43)[C@@H]1CC[C@@H]2OC(=O)CCc1ccccc1`, 9.75% (inactive); as for `Nc1ncn([C@@H]2O[C@H](CO)[C@@H](O)[C@H]2O)c(=O)n1`, -32.5% (inactive).
`CN1C(=S)CN=C(c2ccccc2)c2cc(Cl)ccc21`: the “activity change, negative = lower viability” value was -127% (inactive).
On to `C=C1C[C@@H]2[C@H](CC[C@]3(C)C(=O)CC[C@@H]23)[C@@]2(C)C=CC(=O)C=C12`, for which the “activity change, negative = lower viability” value was -3.32% (inactive).
Take `CN1CCN(C2=Nc3cc(Cl)ccc3Nc3ccccc32)CC1`: the Potency result was “inactive”.
With `CCOc1ccc2ccccc2c1C(=O)N[C@@H]1C(=O)N2[C@@H]1SC(C)(C)[C@@H]2C(=O)O`, the “activity change, negative = lower viability” value is 1.79% (inactive).
With `Clc1ccc(COC(Cn2ccnc2)c2ccc(Cl)cc2Cl)cc1` (centres undefined), the Potency entry was “inactive”.
In the case of `O=C(c1ccc(OCCN2CCCCC2)cc1)c1c(-c2ccc(O)cc2)sc2cc(O)ccc12`, the Potency entry was “inactive”.
Turning to `COc1ccc(OC)c(C(O)CNC(=O)CN)c1` (centres undefined), the “activity change, negative = lower viability” value was 3.93% (inactive).
As to `COC1=CC(=O)C[C@@H](C)[C@]12Oc1c(Cl)c(OC)cc(OC)c1C2=O`, the “activity change, negative = lower viability” value was -26.6% (inactive).
Consider `CCCCOCCOCCOCc1cc2c(cc1CCC)OCO2`, for which the Potency entry is “inactive”.
Turning to `CCc1nc(N)nc(N)c1-c1ccc(Cl)cc1`, the Potency is 7.69 µM (active).
For `Cc1ccc(-c2nc3ccc(C)cn3c2CC(=O)N(C)C)cc1`, the “activity change, negative = lower viability” value was 6.55% (inactive).
The same measure, in the same setting: to `Cc1ccc(NC(=O)c2ccc(CN3CCN(C)CC3)cc2)cc1Nc1nccc(-c2cccnc2)n1` belongs -27% (inactive); to `c1cnc2cc3c(cc2n1)C1CNCC3C1`, 17.3% (inactive).
For `CN(C)CC/C=C1\c2ccccc2COc2ccccc21`, the Potency result is “inactive”.
Still for that read-out and setting: to `CC(=O)CCCCn1c(=O)c2c(ncn2C)n(C)c1=O` belongs “inactive”.
For `Cc1c2oc3c(C)ccc(C(=O)N[C@@H]4C(=O)N[C@H](C(C)C)C(=O)N5CCC[C@H]5C(=O)N(C)CC(=O)N(C)[C@@H](C(C)C)C(=O)O[C@@H]4C)c3nc-2c(C(=O)N[C@@H]2C(=O)N[C@H](C(C)C)C(=O)N3CCC[C@H]3C(=O)N(C)CC(=O)N(C)[C@@H](C(C)C)C(=O)O[C@@H]2C)c(N)c1=O` (I: T[dV]P[Sar][NMeV] / II: T[dV]P[Sar][NMeV]; ester I:1-I:C, II:1-II:C; linker I:N-II:N via Actinocin(9to1)), the “activity change, negative = lower viability” value is -135% (inactive).
The same measure, in the same setting: as for `CC1OC(C)OC(C)O1` (centres undefined), the figure is 1.25% (inactive).
On to `CC(=O)O[C@]1(C(C)=O)CC[C@H]2[C@@H]3C=C(Cl)C4=CC(=O)[C@@H]5C[C@@H]5[C@]4(C)[C@H]3CC[C@@]21C`, for which the Potency entry was “inactive”.
With `Clc1ccc(CCC(Cn2ccnc2)Sc2c(Cl)cccc2Cl)cc1` (centres undefined), the Potency entry is “inactive”.
As to `CC(C)C[C@H](NC(=O)[C@H](CCc1ccccc1)NC(=O)CN1CCOCC1)C(=O)N[C@@H](Cc1ccccc1)C(=O)N[C@@H](CC(C)C)C(=O)[C@@]1(C)CO1`, the Potency is 0.544 µM (active).
For `CNCC[C@@H](Oc1ccccc1C)c1ccccc1`, the “activity change, negative = lower viability” value was 0.543% (inactive).
